# Test results: PubChem BioAssay (NCATS)
# Results filed as inconclusive are left out. A call without a number means that no potency is given here. Activity calls are given as the source filed them. Calls come from the whole dose curve; as a rule, active = well fitted inhibition curve with a large enough effect; inconclusive = small, poorly fitted or top-dose-only effect; inactive = flat fitted curve, though single readings scatter.
# Target: Phospholipid hydroperoxide glutathione peroxidase GPX4 (Homo sapiens) (UniProt P36969)
# Sequence (P36969 whole entry, looked up): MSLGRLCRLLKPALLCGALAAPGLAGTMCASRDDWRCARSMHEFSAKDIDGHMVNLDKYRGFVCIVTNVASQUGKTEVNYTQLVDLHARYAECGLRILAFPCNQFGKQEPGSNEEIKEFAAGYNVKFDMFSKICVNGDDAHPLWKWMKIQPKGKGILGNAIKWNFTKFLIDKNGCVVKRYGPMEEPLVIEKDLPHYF
# Experiment: Primary qHTS Assay for Inhibitors of Recombinant Selenoprotein Glutathione Peroxidase 4 (GPX4) (AID 1845192); note: nearly all actives have a fitted effect of over 65% in size
# Conditions: recombinant GPX4, GR-coupled NADPH fluorescence, 15 min; series mostly up to 50 µM
# Excerpt: Assay Provider: Elias S.J. Arner MD PhD.
# Department of Medical Biochemistry and Biophysics
# Karolinska Institutet, Solna, Stockholm, Sweden
# Selenoprotein glutathione peroxidases (GPX), like the ubiquitously expressed GPX1 and the ferroptosis modulator GPX4, enact their antioxidant activities by reducing hydroperoxides using glutathione. […] GPX1 and GPX4 inhibitors have thus shown promise as anti-cancer agents. Existing inhibitors are often promiscuous, or modulate GPX activity only indirectly, so novel direct inhibitors identified through screening against GPX1 and GPX4 could be valuable. Here, we developed optimized glutathione reductase (GR)-coupled GPX assays for the biochemical high-throughput screen (HTS) of almost 12,000 compounds with known mechanisms of action. Initial hits were triaged using a GR counter-screen, assessed for isoform specificity using a separate GPX2 assay, and were assessed for general selenocysteine-targeting activity using a thioredoxin reductase (TXNRD1) assay. With this suite of assays, we identified novel GPX1/GPX2- and GPX4-specific inhibitors and can here present a validated pipeline for future discovery research for selenoprotein-targeting agents.
# SEQUENCE No. (e.g., 1, 2, 3, etc.); […] (e.g., Cells, Incubation, Reagent, etc.); VALUE; DESCRIPTION.
# 1; Reagent 1; 3 uL; 333.33 nM GPx4 enzyme or no enzyme control in 1536-well, black, solid Greiner assay plate.
# 2; Compound; 25 nL; Kalypsis pin tool (Wako USA) equipped with a 1536-well pin head.
# 3; Incubation; 30 min; room temperature.
# 4; Reagent 2; 1 uL; 500 nM GR, 5 mM GSH, 2.5 mM NADPH solution
# 5; Reagent 3; 1 uL; 2.5 mM CHP in 50% EtOH.
# 6; Detection; Fluorescence; ViewLux microplate reader, excitation 340 nm and emission 450 nm.
# 7; Incubation; 15 min; room temperature.
# 8; Detection; Fluorescence; ViewLux microplate reader, excitation 340 nm and emission 450 nm.
# NOTES (numbers refer to Sequence numbers above)
# 1. 3 µL of 333.33 nM GPX4 and 0.016% BSA in assay buffer (50 mM Tris-HCl, 2 mM EDTA (pH 7.5), 150 mM NaCl) was added to columns 3-48 of 1536-well plates using a BioRAPTR Flying Reagent Dispenser (Let's Go Robotics (LGR), Carlsbad, CA). A no-enzyme control (0.01% BSA in TES assay buffer) was added to columns 1-2.
# 2. 25 nL, library and DMSO controls were added to each well with a pin tool (Kalypsys).
# 3. The assay plates were incubated for 30 minutes at room temperature.
# 4. 1 µL of master mix (500 nM glutathione reductase (GR), 5 mM reduced glutathione (GSH), 2.5 mM NADPH in assay buffer) was added.
# 5. 1 µL of cumene hydroperoxide (CHP) ([2.5 mM] in 50% EtOH) was then added within 5 minutes to initiate the reaction. Final concentrations were: 200 nM GPX4, 1 mM GSH, 0.5 mM CHP, 0.5 mM NADPH, 100 nM GR, 0.01% BSA.
# 6. Initial fluorescence readout (t=0) at 340/450 nm was measured using a ViewLux multimodal detector (PerkinElmer, Waltham, MA).
# 8. Endpoint fluorescence readout (t=15) at 340/450 nm was measured 15 min after room temperature incubation.
# Potency is the fitted concentration of half-maximal effect.
row,SMILES,Potency
1,C[C@]12Cc3cn4c(nc3C=C1CCC1C2CC[C@@]2(C)[C@H]1CC[C@@]2(O)C#N)nc1ccccc14 (stereo not given in full),inactive
2,O=[N+]([O-])c1ccc2nc(N3CCNCC3)ccc2c1,inactive
3,N#CC(OC1OC(COC2OC(CO)C(O)C(O)C2O)C(O)C(O)C1O)c1ccccc1 (stereo not given),inactive
4,N#C[C@@H](O[C@@H]1O[C@H](CO[C@@H]2O[C@H](CO)[C@@H](O)[C@H](O)[C@H]2O)[C@@H](O)[C@H](O)[C@H]1O)c1ccccc1,inactive
5,CCCCCCCCCCCCCC(=O)O[C@@H]1[C@@H](C)[C@@]2(O)[C@@H](C=C(CO)C[C@@]3(O)C(=O)C(C)=C[C@@H]23)C2C(C)(C)[C@@]21OC(C)=O (stereo not given in full),inactive
6,COC([CH2][Hg])CNC(=O)c1ccccc1OCC(=O)O (stereo not given),inactive
7,CC(C)NP(=O)(NC(C)C)OP(=O)(NC(C)C)NC(C)C,inactive
8,COC(=O)N1CCN(C(=O)Cc2ccc(Cl)c(Cl)c2)[C@@H](CN2CCCC2)C1,inactive
9,C[C@]12CCC(=O)C=C1C=C[C@@H]1[C@@H]2CC[C@@]2(C)[C@H]1CC[C@@]2(O)CCC(=O)O,inactive
10,FC(F)OC(F)(F)C(F)Cl (stereo not given),inactive
11,NC(C(=O)O)c1cc(=O)[nH]o1 (stereo not given),inactive
12,CCCC[N+]1(C)C2CC(OC(=O)[C@H](CO)c3ccccc3)CC1C1OC12 (stereo not given in full),inactive
13,CC1CCC(C(C)C)C(OC(=O)c2ccccc2N)C1 (stereo not given),inactive
14,NCC(CP(=O)(O)O)c1ccc(Cl)cc1 (stereo not given),inactive
15,Cc1sc2ccccc2c1CC1=NCCN1,inactive
16,NCC(O)c1cccc(O)c1 (stereo not given),inactive
17,CN1C(=O)c2ccccc2NC(=O)[C@]12O[C@@H]2c1ccccc1,inactive
18,O=[N+]([O-])/C=C/c1ccc2c(c1)OCO2,inactive
19,COc1cc(CCNCc2ccccc2O)c(OC)cc1C#N,inactive
20,NC(=O)c1ccc(OCC(O)CN2CC=C(c3ccc(F)cc3)CC2)cc1 (stereo not given),inactive

row,SMILES,Potency
1,CCC1C(C)=NN=C(c2ccc(OC)c(OC)c2)c2cc(OC)c(OC)cc21 (stereo not given),inactive
2,CN1CCC(c2c[nH]c3ccc(O)cc23)CC1,inactive
3,O=S1(=O)N(CCN2CC=C(c3c[nH]c4cc(F)ccc34)CC2)c2cccc3c2N1CCC3,inactive
4,CCc1[nH]c2ccc(OC)cc2c1CCN(C)C,inactive
5,COC(=O)C1(C)CCC(O)C2(C)c3c(O)cc(C(C)C)cc3C(O)C(OC(C)=O)C12 (stereo not given),inactive
6,O=C1C2CC=CCC2C(=O)N1SC(Cl)(Cl)Cl (stereo not given),14.1 µM (active)
7,CCC1(C)CC(=O)NC(=O)C1,inactive
8,CN(C(=O)Cc1ccccc1)C(CN1CCCC1)c1ccccc1 (stereo not given),inactive
9,CC(N)Cc1c[nH]c2ccc(OCc3cccs3)cc12 (stereo not given),inactive
10,COc1ccccc1CN[C@H]1C2CCN(CC2)[C@H]1C(c1ccccc1)c1ccccc1,inactive
11,Cn1sc(Cl)cc1=O,inactive
12,CP(=O)(O)C1=CCNCC1,inactive
13,COC1C(O)C(OC2CCC3(C=O)C(CCC4C3CCC3(C)C(C5=CC(=O)OC5)CCC43O)C2)OC(C)C1OC1OC(CO)C(O)C(O)C1O (stereo not given),inactive
14,C#CCN[C@H](C)Cc1ccccc1,inactive
15,C[C@@]12C[C@@H](c3ccoc3)OC(=O)C1CC[C@]1(C)[C@H]2[C@H]2C=C[C@]1(O)C(=O)O2 (stereo not given in full),inactive
16,O=C(OCCN1CCCCC1)C(O)(c1ccccc1)c1ccccc1,inactive
17,Nc1cc2c(ncn2CCOCP(=O)(O)O)c(=O)[nH]1,inactive
18,CC(=O)OC1CC(O)C(C)(C)C2CC(OC(C)=O)C3(C)C(CCC4(C)C(c5ccoc5)C(=O)C5OC543)C12C (stereo not given),inactive
19,COc1ccc(CNC(=O)/C=C/c2ccc3[nH]cc(CCN(C)C)c3c2)cc1,inactive
20,CCC1NC(=O)C2C(Cl)C(Cl)CN2C(=O)C(C(C)O)NC(=O)CC(c2ccccc2)NC(=O)C(CO)NC1=O (stereo not given),inactive
